Source: PubChem BioAssay AID1159580 (chemical genetic matrix, 2015)
Screen size: about 5,500 compounds; about 2,000 (36%) were called active. Another 18% or so got no clear call; they are omitted. Cut-off read from the data, not from the text of the source: active = normalized growth mostly below about 0.91 (no sharp cut-off); inconclusive = no clear call, values can overlap the other calls; inactive = mostly above about 0.92. This is one part of the list.

Experiment: chemical genetic growth profiling, strain panel (AID 1159580);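 note: tested at 20 µM; growth read once vehicle control cultures reached saturation at 30 °C; 1 = growth at the plate median or of vehicle wells; lower values mean less growth of the strain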
Settings: S. cerevisiae deletion strains, growth OD

Measured: normalized growth

COc1ccc(CN2CSC(=S)N(Cc3ccc(OC)cc3)C2)cc1
inactive: locus YAR019C, strain CDC15, active compounds read low 0.952 | locus YBL105C, strain PKC1, active compounds read low 0.98 | locus YBR135W, strain CKS1, active compounds read low 0.972 | locus YBR136W, strain MEC1, active compounds read low 0.968 | locus YBR160W, strain CDC28, active compounds read low 0.974 | locus YDL017W, strain CDC7, active compounds read low 0.981 | locus YDL028C, strain MPS1, active compounds read low 0.951 | locus YDL101C, strain DUN1, active compounds read low 0.992 | locus YDL108W, strain KIN28, active compounds read low 0.955 | locus YDL132W, strain cdc53, active compounds read low 0.966 | locus YDL214C, strain PRR2, active compounds read low 0.937 | locus YDR052C, strain DBF4, active compounds read low 0.975 | locus YDR054C, strain cdc34, active compounds read low 0.961 | locus YDR226W, strain ADK1, active compounds read low 0.961 | locus YDR477W, strain SNF1, active compounds read low 0.958 | locus YER123W, strain YCK3, active compounds read low 0.891 | locus YER133W, strain GLC7, active compounds read low 0.946 | locus YFL009W, strain cdc4, active compounds read low 0.957 | locus YFL029C, strain CAK1, active compounds read low 0.95 | locus YFR003C, strain YPI1, active compounds read low 0.967 | locus YFR019W, strain FAB1, active compounds read low 0.961 | locus YFR028C, strain CDC14, active compounds read low 0.957 | locus YGR040W, strain KSS1, active compounds read low 0.947 | locus YGR052W, strain FMP48, active compounds read low 0.996 | locus YGR092W, strain DBF2, active compounds read low 0.864 | locus YHR030C, strain SLT2, active compounds read low 0.97 | locus YHR079C, strain IRE1, active compounds read low 0.908 | locus YHR082C, strain KSP1, active compounds read low 0.999 | locus YHR205W, strain SCH9, active compounds read low 0.891 | locus YIL147C, strain SLN1, active compounds read low 0.95 | locus YJL095W, strain BCK1, active compounds read low 0.981 | locus YJL128C, strain PBS2, active compounds read low 0.952 | locus YJL157C, strain FAR1, active compounds read low 0.954 | locus YJR016C, strain ILV3, active compounds read low 0.965 | locus YJR066W, strain TOR1 (second series), active compounds read low 0.94 | locus YJR066W, strain TOR1, active compounds read low 0.998 | locus YKL048C, strain ELM1, active compounds read low 0.958 | locus YKL067W, strain YNK1, active compounds read low 0.954 | locus YKL101W, strain HSL1, active compounds read low 0.94 | locus YKL193C, strain SDS22, active compounds read low 0.964 | locus YKL203C, strain TOR2, active compounds read low 0.989 | locus YLR113W, strain HOG1, active compounds read low 0.91 | locus YLR133W, strain CKI1, active compounds read low 0.961 | locus YLR403W, strain SFP1, active compounds read low 0.927 | locus YML070W, strain DAK1, active compounds read low 0.935 | locus YMR001C, strain CDC5, active compounds read low 0.978 | locus YMR205C, strain PFK2 (second series), active compounds read low 0.945 | locus YMR277W, strain FCP1, active compounds read low 0.97 | locus YNL006W, strain LST8, active compounds read low 0.945 | locus YNL020C, strain ARK1, active compounds read low 0.94 | locus YNL161W, strain CBK1, active compounds read low 0.987 | locus YNL183C, strain NPR1, active compounds read low 0.951 | locus YNL207W, strain RIO2, active compounds read low 0.964 | locus YNL222W, strain SSU72, active compounds read low 0.966 | locus YNL307C, strain MCK1 (second series), active compounds read low 0.905 | locus YOL078W, strain AVO1, active compounds read low 0.967 | locus YOL136C, strain PFK27, active compounds read low 0.956 | locus YOR061W, strain CKA2, active compounds read low 0.939 | locus YOR119C, strain RIO1, active compounds read low 0.985 | locus YOR231W, strain MKK1, active compounds read low 0.937 | locus YOR329C, strain SCD5, active compounds read low 0.979 | locus YPL031C, strain PHO85, active compounds read low 0.95 | locus YPL153C, strain RAD53, active compounds read low 0.931 | locus YPL204W, strain HRR25, active compounds read low 0.931 | locus YPL209C, strain IPL1, active compounds read low 0.966 | locus YPL256C, strain CLN2, active compounds read low 0.953 | locus YPR025C, strain CCL1, active compounds read low 0.98 | locus YPR106W, strain ISR1, active compounds read low 0.983 | locus YPR111W, strain DBF20, active compounds read low 0.979 | strain NNK1, active compounds read low 0.984 | strain TSCII, active compounds read low 0.964
